Experimental findings from ChEMBL document CHEMBL3988442, “University of Dundee, Small-Polar-MMV Screening Library” (2021) are described below.

Assay [1] deals with T1, Aspartate--tRNA(Asp/Asn) ligase (Mycobacterium tuberculosis (strain ATCC 25618 / H37Rv)) (UniProt P9WFW3).
T1 sequence (whole entry): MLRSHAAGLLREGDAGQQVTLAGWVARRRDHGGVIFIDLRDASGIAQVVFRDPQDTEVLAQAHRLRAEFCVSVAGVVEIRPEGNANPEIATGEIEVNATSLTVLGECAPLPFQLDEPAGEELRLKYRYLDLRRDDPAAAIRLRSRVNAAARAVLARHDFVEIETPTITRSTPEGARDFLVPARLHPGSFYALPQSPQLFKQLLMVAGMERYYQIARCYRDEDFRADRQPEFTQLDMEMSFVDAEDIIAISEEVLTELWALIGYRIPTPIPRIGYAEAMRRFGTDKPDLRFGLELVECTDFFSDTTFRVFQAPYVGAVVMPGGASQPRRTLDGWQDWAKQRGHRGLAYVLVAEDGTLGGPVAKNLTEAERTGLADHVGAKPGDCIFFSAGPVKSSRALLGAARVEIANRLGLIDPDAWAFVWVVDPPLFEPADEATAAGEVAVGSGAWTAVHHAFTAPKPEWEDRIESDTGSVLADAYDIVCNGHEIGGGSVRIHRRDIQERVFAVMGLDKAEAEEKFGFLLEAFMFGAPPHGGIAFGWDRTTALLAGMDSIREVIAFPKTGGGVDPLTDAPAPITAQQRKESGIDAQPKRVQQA
In words: Assay for Asp RNA synthetase-1 from Mycobacterium tuberculosis. Type of assay: functional. Further details: scale not given: direction of the effect not stated beside the values. The settings on record: 30 µM.

For assay [2], the target named is Shiga toxin 2 (Escherichia coli O157:H7) (UniProt P09385+P09386). In words: E. coli 0.157:H7 Shiga Toxin SOP - stx2 screening assay. Conditions: 30 µM. Further details: scale not given: direction of the effect not stated beside the values. Type of assay: functional.

Take `CN(C)C(=O)CNC(=O)Nc1cccc(Cl)c1SC(F)F`: the results for the Percent Effect in assay [1] and in assay [2] were 4.9% and -5.26%, respectively.

As to `CN(Cc1ccco1)C[C@H]1OC[C@@H]2CCN(Cc3cccnc3)C[C@@H]21`, the Percent Effect in assay [1] is 3.55%; in assay [2], -24.2%.

Regarding `Cc1occc1C(=O)Nc1ccnc(OC2CCOC2)c1` (configuration not stated), the Percent Effect in assay [1] is -6.74%; in assay [2], 3.41%.

In the case of `CC(C)c1nc(CN(C)CC2CCN(CCO)CC2)no1`, the Percent Effect was 3.25% in assay [1] and -7.83% in assay [2].

Take `CCS(=O)(=O)N1CCC(c2nnc(Cn3cccn3)n2C2CC2)CC1`: the Percent Effect in assay [1] was -3.09%; in assay [2], -6.14%.

For `Cc1c(C(=O)NCC(C)C)nnn1-c1cccc2c1CCN(C)C2`, the Percent Effect is 0.928% in assay [1] and -7.34% in assay [2].

On to `CC(C)c1nc(C2CCCN2Cc2ccccc2C#N)no1` (configuration not stated), for which the Percent Effect was -6.4% in assay [1] and -29.9% in assay [2].

With `Cc1nc(C)n(CC2CCCN(CCOc3cccc(C#N)c3)C2)n1` (configuration not stated), the Percent Effect in assay [1] turned out to be 2%; in assay [2], 12.2%.

As to `CC(O)CN1CCC(CNCc2cccc(OC(C)C)c2)CC1` (configuration not stated), the Percent Effect in assay [1] was 3.21%; in assay [2], -10.6%.

`COc1ccccc1OCC(=O)NS(=O)(=O)c1ccc(Br)s1`: the Percent Effect in assay [1] is 2.43%; in assay [2], -0.0881%.

As for `CC(C)NC(=O)c1n[nH]c(-n2cnnc2)n1`, the Percent Effect in assay [1] was -4.62%; in assay [2] it was -0.0919%.

As to `Fc1ccc(-c2n[nH]cc2-c2ccnc(NCCN3CCCC3)n2)cc1`, the Percent Effect in assay [1] is 8.63%; in assay [2] it was -50.2%.

In the case of `Cc1cc(=O)n2ncnc2n1CC(O)c1ccccc1Cl` (configuration not stated), the Percent Effect in assay [1] was -0.03%; in assay [2] it was -19.6%.

`Cc1cc(C)c(CNC(=O)NCC(c2ccccc2)N(C)C)c(=O)[nH]1` (configuration not stated): the values for the Percent Effect in assay [1] and in assay [2] were 4.47% and 23.9%, respectively.

`CC(=O)N(Cc1noc(C)n1)C1CCN(Cc2ccncc2Cl)C1` (configuration not stated): the values for the Percent Effect in assay [1] and in assay [2] were 1.27% and -3.88%, respectively.

In the case of `CCOCC(=O)N1CCC(Oc2ccc(C(F)(F)F)cn2)CC1`, the Percent Effect is 2.2% in assay [1] and 12.5% in assay [2].

`CCS(=O)(=O)NC(C(=O)NC)c1ccc(F)c(F)c1` (configuration not stated): the Percent Effect in assay [1] was -0.436%; in assay [2] it was 10.3%.

Regarding `c1cncc(OCc2noc3c2CN(Cc2ccoc2)CC3)c1`, the Percent Effect was 2.82% in assay [1] and -31.1% in assay [2].

In the case of `Cc1cccc(-c2nc(CN3CCc4cnc(C)nc4C3)no2)c1`, the results for the Percent Effect in assay [1] and in assay [2] were 4.76% and 6.99%, respectively.

With `Cc1ccc(C(O)CNC(=O)NCc2nc(C)cs2)cc1` (configuration not stated), the Percent Effect in assay [1] was -0.636%; in assay [2] it was 1.54%.

Regarding `Cc1n[nH]cc1CNc1ccc2c(c1)N(C(=O)OC(C)(C)C)CCC2`, the results for the Percent Effect in assay [1] and in assay [2] were 6.33% and -17.7%, respectively.

For the compound `CN(CC(=O)NC1(C#N)CCCC1)C1CCCN(c2cccnn2)C1` (configuration not stated), the figures for the Percent Effect in assay [1] and in assay [2] were 7.28% and 21.9%, respectively.

As to `Cc1ccc(-c2nc(CNC3CCc4ncnn4C3)co2)c(C)c1` (configuration not stated), the Percent Effect in assay [1] was -9.8%; in assay [2], -22%.

Turning to `CC(C)(C#N)C(=O)N1CCCC(c2cc(C(F)(F)F)[nH]n2)C1` (configuration not stated), the Percent Effect was -1.34% in assay [1] and -11.7% in assay [2].

Regarding `CC(O)CNC(=O)NCc1ccc(N2CCNC(=O)C2)cc1` (configuration not stated), the Percent Effect in assay [1] is 2.09%; in assay [2], -86.8%.

Turning to `N#Cc1cn(C2CC2)c(=O)n(CC(O)c2ccccc2F)c1=O` (configuration not stated), the Percent Effect in assay [1] came to 0.3%; in assay [2], 14.2%.

Regarding `COCc1nc(C(=O)NS(=O)(=O)c2cc(F)ccc2F)cs1`, the Percent Effect was -0.5% in assay [1] and -51.5% in assay [2].

Turning to `CN(C(=O)NCCCN1CCCC1)C1CCN(c2ccccc2)C1=O` (configuration not stated), the Percent Effect in assay [1] was -0.189%; in assay [2], 24.2%.

For `Cc1scc(C(=O)N2CCC3(CC(=O)NC3=O)C2)c1-c1ccccc1` (configuration not stated), the Percent Effect is 0.19% in assay [1] and 8.3% in assay [2].

With `CC(C)(C)OC(=O)N1CCCC[C@H]1C(=O)NCc1nccs1`, the results for the Percent Effect in assay [1] and in assay [2] were -1.06% and -16.6%, respectively.

Turning to `c1cnn(CCNCc2csc(-c3ccsc3)n2)c1`, the Percent Effect was -3.52% in assay [1] and -113% in assay [2].

On to `CN(Cc1cccc(O)c1)CC1CCCN(CCc2ccc(Cl)cc2)C1` (configuration not stated), for which the values for the Percent Effect in assay [1] and in assay [2] were 4.47% and -33.8%, respectively.

For `O=C(c1cc(Cl)c2c(c1)OCO2)N1CCN(c2nccs2)CC1`, the Percent Effect in assay [1] is -0.23%; in assay [2], -4.3%.

On to `CCC1c2ccsc2CCN1C(=O)NCc1cc[nH]n1` (configuration not stated), for which the results for the Percent Effect in assay [1] and in assay [2] were -1.83% and -35%, respectively.

`NC(=O)c1cc(C2CCCN(C(=O)CCc3ccsc3)C2)n[nH]1` (configuration not stated): the results for the Percent Effect in assay [1] and in assay [2] were -5.77% and 21.2%, respectively.

Take `CN(C(=O)C1CSCN1S(=O)(=O)c1ccc(F)cc1)C1CC1` (configuration not stated): the Percent Effect is -0.268% in assay [1] and 7.34% in assay [2].

As to `COCC(=O)N1CCN(C(=O)c2scnc2C)CC1`, the Percent Effect was -5.75% in assay [1] and -11% in assay [2].

Regarding `O=C(CCOc1cccc(F)c1)N1CCCC(n2cncn2)C1` (configuration not stated), the Percent Effect in assay [1] was -2.92%; in assay [2] it was 5.88%.

As to `CC1CN(CC(=O)Nc2cccnc2)CCN1c1nccs1` (configuration not stated), the Percent Effect is 0.466% in assay [1] and 7.04% in assay [2].

`O=C(NCc1cc[nH]n1)NCC(c1ccco1)N1CCCC1` (configuration not stated): the Percent Effect in assay [1] was determined as 0.607%; in assay [2], 4.49%.

Turning to `CN(C(=O)C1CCCCC1)[C@@H]1CCC[C@@H](N2CCOCC2)[C@@H]1O`, the Percent Effect in assay [1] was 0.61%; in assay [2], -11.6%.

As for `O=C(c1ccno1)N1CC[C@@H]2O[C@@H](COCCN3CCCC3)CC[C@@H]21`, the values for the Percent Effect in assay [1] and in assay [2] were -0.779% and -4.5%, respectively.

Regarding `C[C@H]1CN(Cc2cnn(C)c2)C[C@@]12CCN(Cc1cccnc1)C2=O`, the Percent Effect in assay [1] is -2.89%; in assay [2] it was -10.2%.

Take `O=C(NC1CC1)c1cc(NC(=O)N2CCCC(O)C2)ccc1Cl` (configuration not stated): the Percent Effect is -0.137% in assay [1] and -38.6% in assay [2].

Turning to `Cc1cc(-c2cnc(NC3CCCC3)nc2-c2ccoc2C)on1`, the Percent Effect is 3.94% in assay [1] and -25.8% in assay [2].

Turning to `c1cnc(N2CCC3(CC2)CN(CC2CC2)c2ccccc23)nc1`, the Percent Effect in assay [1] was 3.62%; in assay [2], -25%.

With `CC(C)(C)OC(=O)N1CCN(C(=O)c2sccc2C2CC2)CC1`, the Percent Effect in assay [1] was -2.9%; in assay [2] it was -0.841%.

Turning to `COCCN1CC[C@]2(CN(C(=O)c3cccs3)C[C@H]2C)C1=O`, the values for the Percent Effect in assay [1] and in assay [2] were 1.59% and -8.13%, respectively.

`CCc1cnc(CN(C(C)=O)C2CCN(CCc3cnn(C)c3)C2)o1` (configuration not stated): the Percent Effect in assay [1] was -5.68%; in assay [2], 20.4%.

Turning to `CN(CCc1ccccc1)Cc1cc(C(=O)N2CCN(C)C(=O)C2)no1`, the values for the Percent Effect in assay [1] and in assay [2] were -2.28% and -18.1%, respectively.

Consider `COc1c(CNC(c2nccn2C)C(C)C)c(C)nn1C` (configuration not stated), for which the Percent Effect in assay [1] turned out to be 0.122%; in assay [2], 16.3%.
